{"source": "PubChem BioAssay AID493191", "about": "(Broad Institute, 2011)", "note": "Out of some 1,300 compounds screened, about 330 (25%) were called active. Not all results are given here. Potency and affinity values are given separately. A number with no mark means an inactive call. No rule for the calls is given here."}
{"test": "growth inhibition of MALME3 cells – cell-based, CellTiter-Glo, cherry-picked, orthogonal assay for MITF inhibitor project, dose response (AID 493191)", "settings": "MALME3 melanoma viability, CellTiter-Glo luminescence, 24 h; series mostly up to 35 µM; activity change, negative = inhibition: at the top concentration", "units": {"activity change, negative = inhibition": "%"}}
{"smiles": "COc1ccc2c(c1OC)C(=O)N(c1ccc(C)cc1)C2", "activity change, negative = inhibition": -3.44}
{"smiles": "CCOc1cc(/C=C(/C#N)c2ccc(Cl)cc2)cc(Cl)c1OCC(=O)O", "activity change, negative = inhibition": 13.5}
{"smiles": "O=C(Nc1ccc2nc3n(c(=O)c2c1)CCCCC3)c1cc([N+](=O)[O-])ccc1F", "activity change, negative = inhibition": -16}
{"smiles": "CC(C)(C)C(=O)Nc1cc2nn(-c3ccccc3)nc2cc1Cl", "activity change, negative = inhibition": -14.6}
{"smiles": "Oc1ccc(-c2nnc(SCC3CCCCC3)o2)cc1", "activity change, negative = inhibition": -10.5}
{"smiles": "CC(=O)c1cccc(Nc2nc(-c3cccnc3)cs2)c1", "activity change, negative = inhibition": -5.43}
{"smiles": "CCOc1cc(/C=C\\[N+](=O)[O-])ccc1OCC(=O)N1CCOCC1", "activity change, negative = inhibition": -26.9}
{"smiles": "C/C(=N/Nc1nc(C)c(C)s1)c1cccc([N+](=O)[O-])c1", "activity change, negative = inhibition": -0.825}
{"smiles": "CCOc1ccccc1NC(=O)C1C2CCC(O2)C1C(=O)O", "note": "(centres undefined)", "activity change, negative = inhibition": 22.9}
{"smiles": "Cc1cc(/C(N)=N/OC(=O)Nc2ccc(Cl)cc2)no1", "activity change, negative = inhibition": 0.994}
{"smiles": "COc1ccccc1/C=C/C=N/NC(=O)c1cccs1", "activity change, negative = inhibition": 9.36}
{"smiles": "COc1ccc(NC(=O)c2cc3ccccc3oc2=O)c(OC)c1", "activity change, negative = inhibition": -10.4}
{"smiles": "Cc1ccccc1OCC(=O)Nc1cccc(C(=O)O)c1", "activity change, negative = inhibition": 6.99}
{"smiles": "COc1cccc(/C=N/NC(=O)c2cccs2)c1", "activity change, negative = inhibition": 4.46}
{"smiles": "COc1ccc(-c2noc(-c3cccs3)n2)cc1OC", "activity change, negative = inhibition": 3.3}
{"smiles": "N#CCSc1nc2ccccc2c2nc3ccccc3n12", "activity change, negative = inhibition": -38.1}
{"smiles": "CC1(C)CC(=O)c2cnc(N3CCc4ccccc43)nc2C1", "activity change, negative = inhibition": 5.14}
{"smiles": "Cc1cc(C(=O)CSc2nnc3ccccn23)c(C)n1-c1ccccc1", "activity change, negative = inhibition": -10.4}
{"smiles": "COc1ccccc1N(C(=O)CCl)c1cn(C(C)=O)c2ccccc12", "activity change, negative = inhibition": -13.6}
{"smiles": "Cn1cc(C(=O)CCl)c2ccccc21", "activity change, negative = inhibition": -33.3}
{"smiles": "Cc1ccc2c(C(=O)CCl)c(C)[nH]c2c1", "activity change, negative = inhibition": -26.6}
{"smiles": "O=C(Nc1ccc(OC(F)(F)F)cc1)c1[nH]ncc1[N+](=O)[O-]", "activity change, negative = inhibition": -0.947}
{"smiles": "COC(=O)c1c(C)[nH]c(/C=N/Nc2ccccc2)c1C", "activity change, negative = inhibition": -7.12}
{"smiles": "COCc1nc(-c2ccc(-c3ccccc3)nc2OC)no1", "activity change, negative = inhibition": 12.8}
{"smiles": "C/C(=N\\Nc1nccnc1Cl)c1ccc(O)c(C)c1", "activity change, negative = inhibition": -5.53}
{"smiles": "Nc1ccc2c(c1)OC1(CCCC1)O2", "activity change, negative = inhibition": 4.5}
{"smiles": "COc1cc(OC)cc(-c2oc(=O)c3cc(OC)c(OC)cc3c2C(F)(F)F)c1", "activity change, negative = inhibition": 6.56}
{"smiles": "CC1CCN(c2ccc(NC(=O)c3cccnc3)cc2)CC1", "activity change, negative = inhibition": 2.45}
{"smiles": "CC(C)(C)c1ccc(C(=O)Nc2ccc(CC(=O)O)cc2)o1", "activity change, negative = inhibition": -8.99}
{"smiles": "CN1CCN(c2ccc(NC(=S)NC(=O)c3cccc4ccccc34)cc2)CC1", "activity change, negative = inhibition": -22.1}
{"smiles": "COc1c(C)cccc1C(=O)Nc1ccc(N2CCN(S(C)(=O)=O)CC2)cc1", "activity change, negative = inhibition": 2.37}
{"smiles": "CCCCOC(=O)Nc1ccc2c(C)cc(=O)oc2c1", "activity change, negative = inhibition": -7.25}
{"smiles": "CC(C)N=C(NS(=O)(=O)c1ccccc1)C(Cl)(Cl)Cl", "activity change, negative = inhibition": -23.1}
{"smiles": "CC(=O)Oc1ccc(C)cc1-n1nc2ccccc2n1", "activity change, negative = inhibition": -8.62}
{"smiles": "NC(=O)c1ccccc1NC(=O)/C=C/c1cccc(Cl)c1", "activity change, negative = inhibition": 3.67}
{"smiles": "Nc1ccc(-c2ncc(-c3ccccc3)o2)cc1", "activity change, negative = inhibition": 8.17}
{"smiles": "N#C/C(=C\\c1c[nH]c2ccccc12)C(=O)NC1CC1", "activity change, negative = inhibition": 8.25}
{"smiles": "Cc1ccc(NC(=O)c2cc3cccc([N+](=O)[O-])c3[nH]2)cc1", "activity change, negative = inhibition": -4.99}
{"smiles": "ClC1(Cl)CC1CSc1nnc(-c2ccncc2)o1", "note": "(centres undefined)", "activity change, negative = inhibition": -0.215}
{"smiles": "COc1cc(SC)ccc1C(=O)Nc1ccc(Br)cn1", "activity change, negative = inhibition": -19.4}
{"smiles": "COc1ccc(-n2ncc3c(N4CCCCC4)ncnc32)cc1", "activity change, negative = inhibition": -26.4}
{"smiles": "Cc1ccc(C(=O)c2coc3ccc(O)c(Cl)c23)cc1", "activity change, negative = inhibition": -7.8}
{"smiles": "COc1cccc(-c2ccc3c(N)c(C(=O)NC4CC4)sc3n2)c1", "activity change, negative = inhibition": 6.5}
{"smiles": "O=S(=O)(CC(CN1CCCCC1)N1CCCCC1)c1ccc2ccccc2c1", "note": "(centres undefined)", "activity change, negative = inhibition": -17}
{"smiles": "Cc1ccc(S(=O)(=O)CC(CN2CCCCC2)N2CCCCC2)cc1", "note": "(centres undefined)", "activity change, negative = inhibition": 6.97}
{"smiles": "C=CCC(Nc1ccccc1)C12C=CC(O1)C(C(=O)OC)=C2C(=O)OC", "note": "(centres undefined)", "activity change, negative = inhibition": -24.4}
{"smiles": "Cc1ccc(C)c(-n2c3nc(=O)[nH]c(=O)c-3cc3cc([N+](=O)[O-])ccc32)c1", "activity change, negative = inhibition": 11.9}
{"smiles": "COc1ccc(C2C(C#N)=C(N)Oc3c2oc(CO)cc3=O)cc1", "note": "(centres undefined)", "activity change, negative = inhibition": -3.32}
{"smiles": "Cc1ccc(NC(=O)Cc2noc3ccccc23)cc1", "activity change, negative = inhibition": -4.89}
{"smiles": "COc1ccccc1C(=O)Nc1nc(-c2ccc(S(=O)(=O)N3CCOCC3)cc2)cs1", "activity change, negative = inhibition": -15.5}
{"smiles": "Cc1cnc(NC(=O)c2nn(C)cc2[N+](=O)[O-])s1", "activity change, negative = inhibition": 16.6}
{"smiles": "O=C(O)c1cccc(N/N=C/c2cccs2)c1", "activity change, negative = inhibition": 4.16}
{"smiles": "Cc1cc(C(=O)Nc2ccc([N+](=O)[O-])cn2)cs1", "activity change, negative = inhibition": 7.3}
{"smiles": "O=C(N/N=C/c1cc([N+](=O)[O-])ccc1N1CCNCC1)c1ccc([N+](=O)[O-])cc1", "activity change, negative = inhibition": -44.9}
{"smiles": "O=C(O)c1cccc(N/N=C/c2ccc(OC(F)(F)F)cc2)c1", "activity change, negative = inhibition": 3.69}
{"smiles": "c1cnc(SCCOc2ccc3c(c2)CCC3)nc1", "activity change, negative = inhibition": 0.3}
{"smiles": "Cn1nnnc1Sc1ncnc2scc(-c3cccc(F)c3)c12", "activity change, negative = inhibition": -8.39}
{"smiles": "CC1CCCCC1NC(=O)/C(C#N)=C/c1ccccc1F", "note": "(centres undefined)", "activity change, negative = inhibition": -36.7}
{"smiles": "COc1cccc(NC(=O)c2cnn(-c3ccccc3)c2C)c1", "activity change, negative = inhibition": -7.95}
